Test results as given in PubChem BioAssay (NCATS).
Results filed as inconclusive are left out. Calls of active or inactive are those of the source. Calls follow the shape of the dose curve; as a rule, active = well fitted cell-killing curve with a large enough effect; inconclusive = small, poorly fitted or top-dose-only effect, or effect the other way; inactive = flat fitted curve, though single readings scatter.

Experiments:
Test in all cases: Primary qHTS to identify gynecologic anti-cancer compounds using libraries of approved drugs and bioactive compounds (AID 1345084); also: nearly all actives have a fitted effect of over 55% in size
C33A = settings: Gynecologic cancer cell panel viability, ATPlite luminescence, 48 h; series mostly up to 57.5 µM
Summary of the method: (§1)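 Cell viability after 48 h drug treatment, ATPlite luminescence readout; five doses.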

CAOV3 = settings: Gynecologic cancer cell panel viability, ATPlite luminescence, 48 h; series mostly up to 57.5 µM
Summary of the method: as §1

CASKI = settings: Gynecologic cancer cell panel viability, ATPlite luminescence, 48 h; series mostly up to 57.5 µM
Summary of the method: as §1

Es-2 = settings: Gynecologic cancer cell panel viability, ATPlite luminescence, 48 h; series mostly up to 57.5 µM
Summary of the method: as §1

HeLa = settings: Gynecologic cancer cell panel viability, ATPlite luminescence, 48 h; series mostly up to 57.5 µM
Summary of the method: as §1

Hek293T = settings: Gynecologic cancer cell panel viability, ATPlite luminescence, 48 h, control line for the selectivity index; series mostly up to 57.5 µM
Summary of the method: as §1

JEG-3 = settings: Gynecologic cancer cell panel viability, ATPlite luminescence, 48 h; series mostly up to 57.5 µM
Summary of the method: as §1

OV90 = settings: Gynecologic cancer cell panel viability, ATPlite luminescence, 48 h; series mostly up to 57.5 µM
Summary of the method: as §1

PA-1 = settings: Gynecologic cancer cell panel viability, ATPlite luminescence, 48 h; series mostly up to 57.5 µM
Summary of the method: as §1

SKOV3 = settings: Gynecologic cancer cell panel viability, ATPlite luminescence, 48 h; series mostly up to 57.5 µM
Summary of the method: as §1

Tov-21-G = settings: Gynecologic cancer cell panel viability, ATPlite luminescence, 48 h; series mostly up to 57.5 µM
Summary of the method: as §1

Tov112D = settings: Gynecologic cancer cell panel viability, ATPlite luminescence, 48 h; series mostly up to 57.5 µM
Summary of the method: as §1
% is scaled to controls: 0 for no effect and ±100 for the full control effect.

COC(=O)C1=CO[C@@H](O[C@@H]2O[C@H](CO)[C@@H](O)[C@H](O)[C@H]2O)[C@@H]2C(CO)=CC[C@H]12
inactive: Potency (C33A) | Potency (CAOV3) | outcome (CASKI) | Potency (Es-2) | Potency (HeLa) | Potency (Hek293T) | Potency (JEG-3) | Potency (OV90) | Potency (PA-1) | Potency (SKOV3) | Potency (Tov-21-G) | Potency (Tov112D)

C=C(COC(=O)C(C)C)C1Oc2cc(C(C)=O)ccc2C1OC(=O)C(C)C (centres undefined)
inactive: Potency (C33A) | Potency (CAOV3) | outcome (CASKI) | Potency (Es-2) | Potency (HeLa) | Potency (Hek293T) | Potency (JEG-3) | Potency (OV90) | Potency (PA-1) | Potency (SKOV3) | Potency (Tov-21-G) | Potency (Tov112D)

CC(=O)OC1CC2C(C)(C)C(=O)C=CC2(C)C2CC(=O)C3=C(CCC3C3=CC(O)OC3=O)C12C (centres undefined)
inactive: Potency (C33A) | Potency (CAOV3) | outcome (CASKI) | Potency (Es-2) | Potency (HeLa) | Potency (Hek293T) | Potency (JEG-3) | Potency (OV90) | Potency (PA-1) | Potency (SKOV3) | Potency (Tov-21-G) | Potency (Tov112D)

CC(C)=CC[C@H]1O[C@]2(O)C([C@H]3CCC4[C@@]5(C)CC[C@H](O[C@@H]6O[C@H](CO)[C@H](O)[C@H](O[C@@H]7O[C@H](CO)[C@@H](O)[C@H](O)[C@H]7O)[C@H]6O[C@@H]6O[C@@H](C)[C@H](O)[C@@H](O)[C@H]6O)C(C)(C)C5CC[C@@]4(C)[C@]3(C)[C@H]2O)[C@@]1(C)O (some centres undefined)
inactive: activity change, negative = cytotoxicity (C33A) 1.02% [at 11.6 µM] | activity change, negative = cytotoxicity (CAOV3) 7.68% [at 11.6 µM] | activity change, negative = cytotoxicity (CASKI) -0.575% [at 11.6 µM] | activity change, negative = cytotoxicity (Es-2) -1.48% [at 11.6 µM] | activity change, negative = cytotoxicity (HeLa) -4.09% [at 11.6 µM] | activity change, negative = cytotoxicity (Hek293T) 0.87% [at 11.6 µM] | activity change, negative = cytotoxicity (JEG-3) 13.4% [at 11.6 µM] | activity change, negative = cytotoxicity (OV90) -2.06% [at 11.6 µM] | activity change, negative = cytotoxicity (PA-1) 0.425% [at 11.6 µM] | activity change, negative = cytotoxicity (SKOV3) 28% [at 11.6 µM] | activity change, negative = cytotoxicity (Tov-21-G) -2.04% [at 11.6 µM] | activity change, negative = cytotoxicity (Tov112D) 6.89% [at 11.6 µM]

N#Cc1cc(-c2n[nH]c(-c3ccncc3)n2)ccn1
inactive: Potency (C33A) | Potency (CAOV3) | outcome (CASKI) | Potency (Es-2) | Potency (HeLa) | Potency (Hek293T) | Potency (JEG-3) | Potency (OV90) | Potency (PA-1) | Potency (SKOV3) | Potency (Tov-21-G) | Potency (Tov112D)

C/C=C(/C)C(=O)O[C@@H]1C[C@@H](OC(=O)/C(C)=C\C)[C@@]2(C)C3C(=O)C=C(C)C2C3C1(C)C
inactive: Potency (C33A) | Potency (CAOV3) | outcome (CASKI) | Potency (Es-2) | Potency (HeLa) | Potency (Hek293T) | Potency (JEG-3) | Potency (OV90) | Potency (PA-1) | Potency (SKOV3) | Potency (Tov-21-G) | Potency (Tov112D)

C[C@@H]1O[C@@H](O[C@H]2[C@H](OC(=O)[C@]34CCC(C)(C)C[C@H]3C3=CCC5[C@@]6(C)CC[C@H](O[C@@H]7O[C@H](CO[C@@H]8OC[C@H](O)[C@H](O)[C@H]8O[C@@H]8OC[C@@H](O)[C@H](O)[C@H]8O)[C@@H](O)[C@H](O)[C@H]7O)C(C)(C)C6CC[C@@]5(C)[C@]3(C)C[C@H]4O)O[C@H](CO)[C@@H](O)[C@@H]2O)[C@H](O[C@@H]2O[C@H](CO)[C@@H](O)[C@H](O)[C@H]2O)[C@H](O)[C@H]1O[C@@H]1OC[C@@H](O)[C@H](O[C@@H]2OC[C@@H](O)[C@H](O)[C@H]2O)[C@H]1O (some centres undefined)
inactive: activity change, negative = cytotoxicity (C33A) 6.83% [at 6.55 µM] | activity change, negative = cytotoxicity (CAOV3) -0.37% [at 6.55 µM] | activity change, negative = cytotoxicity (CASKI) -2.72% [at 6.55 µM] | activity change, negative = cytotoxicity (Es-2) -1.37% [at 6.55 µM] | activity change, negative = cytotoxicity (HeLa) 0.0394% [at 6.55 µM] | activity change, negative = cytotoxicity (Hek293T) 6.55% [at 6.55 µM] | activity change, negative = cytotoxicity (JEG-3) 9.73% [at 6.55 µM] | activity change, negative = cytotoxicity (OV90) -1.86% [at 6.55 µM] | activity change, negative = cytotoxicity (PA-1) 1.34% [at 6.55 µM] | activity change, negative = cytotoxicity (SKOV3) 0% [at 6.55 µM] | activity change, negative = cytotoxicity (Tov-21-G) -2.86% [at 6.55 µM] | activity change, negative = cytotoxicity (Tov112D) 0.0551% [at 6.55 µM]

O=C(O)C[C@H]1CCC(=O)[C@@H]1C/C=C\CCO
inactive: Potency (C33A) | Potency (CAOV3) | outcome (CASKI) | Potency (Es-2) | Potency (HeLa) | Potency (Hek293T) | Potency (JEG-3) | Potency (OV90) | Potency (PA-1) | Potency (SKOV3) | Potency (Tov-21-G) | Potency (Tov112D)

CC(C)=CCC[C@](C)(O[C@@H]1O[C@H](CO[C@@H]2O[C@@H](CO)[C@H](O)[C@H]2O[C@@H]2OC[C@@H](O)[C@H](O)[C@H]2O)[C@@H](O)[C@H](O)[C@H]1O)[C@H]1CC[C@]2(C)[C@@H]1[C@H](O)CC1[C@@]3(C)CC[C@H](O[C@@H]4O[C@H](CO)[C@@H](O)[C@H](O)[C@H]4O[C@@H]4O[C@H](CO)[C@@H](O)[C@H](O)[C@H]4O)C(C)(C)C3CC[C@]12C (some centres undefined)
inactive: activity change, negative = cytotoxicity (C33A) 7.16% [at 6.55 µM] | activity change, negative = cytotoxicity (CAOV3) 9.01% [at 6.55 µM] | activity change, negative = cytotoxicity (CASKI) 10.9% [at 6.55 µM] | activity change, negative = cytotoxicity (Es-2) 4.94% [at 6.55 µM] | activity change, negative = cytotoxicity (HeLa) -1.43% [at 6.55 µM] | activity change, negative = cytotoxicity (Hek293T) 2.28% [at 6.55 µM] | activity change, negative = cytotoxicity (JEG-3) 5.39% [at 6.55 µM] | activity change, negative = cytotoxicity (OV90) -2.38% [at 6.55 µM] | activity change, negative = cytotoxicity (PA-1) 11.1% [at 6.55 µM] | activity change, negative = cytotoxicity (SKOV3) 24.5% [at 6.55 µM] | activity change, negative = cytotoxicity (Tov-21-G) 0.809% [at 6.55 µM] | activity change, negative = cytotoxicity (Tov112D) 0.454% [at 6.55 µM]

Cc1[nH]c2ccccc2c1CC(=O)N[C@@H](Cc1ccccc1)C(=O)N(C)c1ccccc1
inactive: Potency (C33A) | Potency (CAOV3) | outcome (CASKI) | Potency (Es-2) | Potency (HeLa) | Potency (Hek293T) | Potency (JEG-3) | Potency (OV90) | Potency (PA-1) | Potency (SKOV3) | Potency (Tov-21-G) | Potency (Tov112D)

COC(=O)[C@]1(C)CCC[C@@]2(C)C(=O)CC[C@H]3C(=O)C=C(CC[C@@H]21)C3O (some centres undefined)
inactive: Potency (C33A) | Potency (CAOV3) | outcome (CASKI) | Potency (Es-2) | Potency (HeLa) | Potency (Hek293T) | Potency (JEG-3) | Potency (OV90) | Potency (PA-1) | Potency (SKOV3) | Potency (Tov-21-G) | Potency (Tov112D)

COc1c2c(c(C)c3c1C(=O)OC3)OC1(C)CC(O)C34OC(OC)(CCC3(C)C1C2)OC4(C)CO (centres undefined)
inactive: Potency (C33A) | Potency (CAOV3) | outcome (CASKI) | Potency (Es-2) | Potency (HeLa) | Potency (Hek293T) | Potency (JEG-3) | Potency (OV90) | Potency (PA-1) | Potency (SKOV3) | Potency (Tov-21-G) | Potency (Tov112D)
